Compounds without any hit were thinned out: in the full panel of roughly 79,000, 15% have a hit. Cut-off read from the data, not from the text of the source: active = growth inhibition above about 70%; inactive = the rest.
Assays:
[1] = NCI Yeast Anticancer Drug Screen. Data for the rad50 strain (AID 155);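 note: 0% = growth of vehicle-only cultures of the same strain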; settings: S. cerevisiae rad50 strain growth inhibition; at 50.0 µM; stronger effect = higher value
In short: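 Inhibition values express reduced yeast growth in compound-treated cultures relative to vehicle-treated controls.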

[2] = NCI Yeast Anticancer Drug Screen. Data for the mec2-1 strain (AID 157); settings: S. cerevisiae mec2-1 strain, at 50.0 µM, stronger effect = higher value
In short: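 mec2-1 yeast strain, carrying an alteration in DNA damage repair or cell cycle control, was exposed to compounds; growth inhibition was measured relative to vehicle-treated controls.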

[3] = NCI Yeast Anticancer Drug Screen. Data for the sgs1 mgt1 strain (AID 161);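 note: 0% = growth of cultures given vehicle only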; settings: S. cerevisiae sgs1 mgt1 strain, at 50.0 µM, stronger effect = higher value
In short: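 Yeast cells carrying a defined DNA-repair defect were exposed to test compounds. Growth inhibition was measured relative to vehicle-treated controls.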

[4] = NCI Yeast Anticancer Drug Screen. Data for the cln2 rad14 strain (AID 165);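 note: 0% = growth equal to vehicle treated cultures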; settings: S. cerevisiae cln2 rad14 strain, at 50.0 µM, stronger effect = higher value
In short: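 Yeast carrying cln2 and rad14 alterations (cell cycle control and DNA damage repair) were exposed to compounds. Growth inhibition was measured against vehicle-treated controls.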

[5] = NCI Yeast Anticancer Drug Screen. Data for the bub3 strain (AID 167); settings: S. cerevisiae bub3 mutant strain, at 50.0 µM, stronger effect = higher value
In short: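 Steps: expose the mutant yeast strain to compound; grow alongside vehicle-treated cultures; measure growth; express inhibition against the vehicle cultures.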

[6] = NCI Yeast Anticancer Drug Screen. Data for the mlh1 rad18 strain (AID 175); settings: S. cerevisiae mlh1 rad18 strain growth inhibition; at 50.0 µM; stronger effect = higher value
In short: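 Growth inhibition of the yeast strain was measured after compound exposure and expressed relative to vehicle-treated controls. The strain carries defined defects in DNA damage repair.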

Measured: growth inhibition

CCOC(=O)/C=C(/C)N
inactive: [1] -19.1% | [2] -7.25% | [3] -14.2% | [4] 8.45% | [5] 1.85% | [6] -0.75%

CCCC1SC(=S)N(c2ccc(Cl)cc2)C1=O (stereo unspecified)
inactive: [1] 17.9% | [2] 22.1% | [3] 26.5% | [4] 9.2% | [5] -1.55% | [6] 9.9%

O=C(OCc1ccccc1)c1ccc(Cl)cc1
inactive: [1] 22.9% | [2] 5.7% | [3] 20.6% | [4] 15.2% | [5] -1.65% | [6] 4.4%

CC1(C)OC(=O)N=C1c1ccc(F)cc1
inactive: [1] -9.3% | [2] 7.7% | [3] -1.25% | [4] 2% | [5] -1.65% | [6] 17.4%

Cc1ccc(S(=O)(=O)Nc2ccc([N+](=O)[O-])cc2[N+](=O)[O-])cc1
inactive: [1] 17.5% | [2] 15.3% | [3] -1.65% | [4] 9.85% | [5] 1.15% | [6] 17.8%

COC1OC(CI)C(OC(=O)c2ccccc2)C(OC(=O)c2ccccc2)C1OC(=O)c1ccccc1 (stereo unspecified)
inactive: [1] 10.8% | [2] 21.4% | [3] 10.2% | [4] 15.2% | [5] 36.1% | [6] 33.5%

CCOC(=O)C1Sc2ccccc2N=C1C (stereo unspecified)
inactive: [1] 0% | [2] -15.8% | [3] -2.45% | [4] -1.25% | [5] -10.6% | [6] 2.6%

CCCCCCCCCCCCCCCCN1c2ccccc2C(C)(C)C12C=Cc1cccc([N+](=O)[O-])c1O2 (stereo unspecified)
inactive: [1] 2.85% | [2] -0.6% | [3] 13.7% | [4] 14.2% | [5] -3.1% | [6] -3.2%

CCCCS/C=C\C(=O)OCC
inactive: [1] 18.9% | [2] -22.8% | [3] -8.5% | [4] -44% | [5] 0.15% | [6] -15.4%

O=c1c2c3c(sc2nc2n1N=CN(c1ccc(F)cc1)C2)CCCC3
inactive: [1] 4.95% | [2] -1.9% | [3] 2.4% | [4] -8.3% | [5] -1.05% | [6] -5.9%

Nc1ncnc2c1ncn2C1C=CC(COS(N)(=O)=O)C1 (stereo unspecified)
inactive: [1] 13.2% | [2] 21.9% | [3] 0.7% | [4] 10.8% | [5] 13.9% | [6] 29.4%

O=[N+]([O-])c1ccccc1C1N2CCCCC2[C@@H]2c3[nH]c4ccccc4c3CCN12 (stereo partly specified)
inactive: [1] 0.2% | [2] -11.9% | [3] 3.3% | [4] 1.85% | [5] 3.05% | [6] 8.3%

CC(=O)Nc1cc2cc(N)ccc2oc1=O
inactive: [1] -6.2% | [2] 0.4% | [3] 8.9% | [4] 10.4% | [5] 15.2% | [6] 16.6%

C[CH2][Ge]([CH2]C)[CH2]C.C[CH2][Ge]([CH2]C)[CH2]C.C[CH2][Ge]([CH2]C)[S][Ge]([CH2]C)[CH2]C
inactive: [1] 25.1% | [2] 29.5% | [3] 52.7% | [4] 40.4% | [5] 35.9% | [6] 6.75%

CCCCCCCCCCCCSCCSCCC
inactive: [1] -19.1% | [2] -10.7% | [3] 1% | [4] -14.6% | [5] -7.35% | [6] 4.5%

Nc1ncnc2c1ccn2C1OC2COP(=O)(O)OC2C1O (stereo unspecified)
inactive: [1] -12.6% | [2] -31.4% | [3] -7.1% | [4] 8.45% | [5] -18.3% | [6] -15.1%

O=[N+]([O-])c1cccnc1Sc1nc2ccccc2[nH]1
inactive: [1] 20.2% | [2] 17.9% | [3] 25.5% | [4] -20.5% | [5] 21.8% | [6] 6.2%

O=C(O)C1CC[N-]CC1.O=C(O)C1CC[N-]CC1.[NH2-].[NH2-].[Pt+4]
inactive: [1] -5.4% | [2] 14.8% | [3] 2.2% | [4] 12.7% | [5] 2.6% | [6] 18.4%

COC1=NN2C(OC)(c3ccccc3)c3c(-c4ccccc4)sc(-c4ccccc4)c3C2(c2ccccc2)S1 (stereo unspecified)
inactive: [1] 29.4% | [2] 2.1% | [3] 5.15% | [4] 37.6% | [5] 1.9% | [6] 5.5%

COc1ccc(Nc2nc3cc(C(F)(F)F)ccc3nc2-c2ccccc2)cc1OC
inactive: [1] 2.05% | [2] 2.65% | [3] -48.2% | [4] -4.85% | [5] -12.4% | [6] -24.4%

CC(C)=CCC\C(C)=C/C=C/C(C)=C\C=C\C(C)=C/C=C/C=C(C)\C=C\C=C(C)/C=C/C=C(/C)CCC=C(C)C
inactive: [1] 7.15% | [2] -30.8% | [3] -29% | [4] 30.9% | [5] -30.6% | [6] 20.2%

[Cl][Bi]([O]c1ccccn1)[O]c1ccccn1
inactive: [1] 9.9% | [2] -1.55% | [3] -13.4% | [4] 17.4% | [5] 28.6% | [6] -25.8%

Nc1cccc(N)n1.[Cu+2]
inactive: [1] -20.1% | [2] -12.1% | [3] -13.8% | [4] -13.2% | [5] -15% | [6] -14.2%

CC(=O)c1ccccn1
inactive: [1] -8.7% | [2] -31.4% | [3] -13.8% | [4] -7.3% | [5] -22.8% | [6] -26.6%

N#Cc1ccc(/C=N\NC(=O)CCSCCC(=O)N/N=C/c2ccc(C#N)cc2)cc1
inactive: [1] 13.2% | [2] 24.9% | [3] 7.65% | [4] 18.4% | [5] 13.1% | [6] 7.45%

CCOC(=O)[C@H]1Nc2ccc(Cl)cc2[C@H]2OCC[C@@H]12
inactive: [1] 5.5% | [2] -10.9% | [3] -2.4% | [4] 23.8% | [5] 3.15% | [6] -0.7%

C#CC(NC(C)(C)CC(C)(C)C)C(C)C (stereo unspecified)
inactive: [1] 31.1% | [2] 4.25% | [3] 0.55% | [4] 6.8% | [5] 4.1% | [6] 12.2%

CC(=O)Oc1cc(OC(C)=O)c2c(c1C)CC[C@@H]1[C@@H]2CC[C@]2(C)[C@@H](OC(C)=O)CC[C@@H]12
inactive: [1] 18.1% | [2] 10.1% | [3] -0.25% | [4] -17% | [5] -5.3% | [6] 34.3%

C1=CC2CCC1C1CSCC21 (stereo unspecified)
inactive: [1] -3.15% | [2] -11.6% | [3] -8.95% | [4] -33.8% | [5] -3.45% | [6] -12.7%

Cc1cc(C)c(/C=N/NC(=O)NN)c(C)c1
inactive: [1] -16.7% | [2] -7.15% | [3] -12.2% | [4] -2.1% | [5] 2.8% | [6] -4.6%

C/C(=N/OCCC(=O)O)C1CC1
inactive: [1] -2.85% | [2] -1.65% | [3] -1.35% | [4] 11.8% | [5] 7.9% | [6] -17.6%

O=C(O)CCS(=O)(=O)CCC(=O)O
inactive: [1] -8.4% | [2] 0.8% | [3] -21.4% | [4] -30% | [5] 8.6% | [6] 22.8%

O=[N+]([O-])c1ccc2nc(-c3ccccn3)c(-c3ccccn3)nc2c1
inactive: [1] 43.9% | [2] 18.4% | [3] 42.6% | [4] 18.1% | [5] 47.5% | [6] 41%

COc1ccccc1Cn1nc(OC)c2cc([N+](=O)[O-])ccc21
inactive: [1] 27.6% | [2] 30.6% | [3] -6.1% | [4] 2.05% | [5] -17.9% | [6] -64.7%

CCCCN=C(NC#N)NCCCC
inactive: [1] -27.6% | [2] 7.9% | [3] -31.2% | [4] -0.1% | [5] -25.4% | [6] -13.8%

CCOc1ccc(N=C=S)cc1
inactive: [1] 29.9% | [2] -3.05% | [3] 18% | [4] 22.3% | [5] 18.9% | [6] 49%

CCCCCCOC(=O)c1cccc(C)c1
inactive: [1] 7.15% | [2] 4.4% | [3] 5.8% | [4] -35% | [5] 6.85% | [6] 11.2%

CCCCC(C)C(=O)CC(SCC)c1ccc(Cl)c(Cl)c1 (stereo unspecified)
inactive: [1] 19.6% | [2] -26.9% | [3] 17.3% | [4] -12.4% | [5] 8.2% | [6] -0.95%

O=C(O)C1CC2CC(=O)C1C2 (stereo unspecified)
inactive: [1] 12.8% | [2] -5.45% | [3] -0.85% | [4] -9.75% | [5] 3.4% | [6] 9%

C/C=C/C=N/NS(=O)(=O)c1ccc(C)cc1
inactive: [1] 11.3% | [2] 17.8% | [3] -4.1% | [4] -45.4% | [5] -1% | [6] -12.4%

CCOC(=O)NC(NC(=O)OCC)c1ccc(OC)cc1
inactive: [1] -7.7% | [2] -1.95% | [3] 1.75% | [4] 42.7% | [5] -6.55% | [6] -10.1%
